Assay results from PubChem BioAssay (NCI).
About 79,000 compounds went through this panel and 15% of them were active in at least one assay; those are over-represented in the sample as a whole. Values without a mark were called inactive. The source made the active and inactive calls. Rule as the data show it: active = growth inhibition above about 70%; inactive = the rest.

Assay: NCI Yeast Anticancer Drug Screen. Data for the mec2-1 strain (AID 157)
Conditions: S. cerevisiae mec2-1 strain, at 5.0 µM (retest, dose inferred, filed as 0.5), active compounds read high
Summary of the method: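 Yeast mec2-1 mutant treated with compound. Readout: growth inhibition vs vehicle controls.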
`Cc1[nH]nc(-c2cccnc2)c1N=NN1CCOCC1` showed a growth inhibition of 7%. Molecule `CC1CCC2(CC1)NC1=C(CC(C)CC1)C1=C2CC(C)CC1` (stereo unspecified) has a growth inhibition of 28%. `CN(C)CC(CN1CCCC1)C(=O)c1ccccc1` (stereo unspecified) gave a growth inhibition of -2%. Work on `COc1ccc(/C(Cl)=C(/c2ccc(O)cc2)c2ccc(OCCN(C)C)cc2)cc1` yielded a growth inhibition of 32%. Work on `N#CSC#CCCC#CSC#N` yielded a growth inhibition of 43%. With `COc1cc2c(c(C3C(=O)N(C)c4ccc(Br)cc43)c1OC)OCO2` (stereo unspecified) the growth inhibition was 2%. Molecule `CC(=O)Nc1c([N+](=O)[O-])cc2c3c(cccc13)C=C2` has a growth inhibition of 1%. Work on `COC(=O)c1ccccc1CC(Cc1ccc2c(c1)CCC2)C(=O)OC` (stereo unspecified) yielded a growth inhibition of 12%. Molecule `CCC(C)Sc1nc2c([nH]1)c(=S)n(C)c(=O)n2C` (stereo unspecified) has a growth inhibition of 20%. For `O=S(=O)(c1ccc(NC(=S)NCc2ccncc2)cc1)N1CCCCC1`, the growth inhibition was -11%. For `CC12C(=O)OC(=O)C1C1c3ccccc3C2c2ccccc21` (stereo unspecified), the growth inhibition was 82% (active). `CCOC(=O)C(F)C(Br)C(=O)OCC` (stereo unspecified) showed a growth inhibition of 28%. Molecule `COC(=O)C1C2CC3c4[nH]c5cc(OC)c(Br)cc5c4CCN3CC2CC(OC(=O)c2cc(OC)c(OC)c(OC)c2)C1OC` (stereo unspecified) has a growth inhibition of -4%. `Cc1cccc2c1Oc1ccccc1C2N1C(=O)/C(=C/c2cccs2)SC1=S` (stereo unspecified) showed a growth inhibition of -23%. In the case of `COc1ccc(OC(C)=O)c2c1CCC=CC2=O`, the growth inhibition is reported as 24%. Work on `O=C(Nc1ccc(Cl)c(Cl)c1Cl)Oc1c(Cl)c(Cl)c(Cl)c(Cl)c1Cl` yielded a growth inhibition of 36%. `COc1ccc(CCCC(=O)O)c2c(OC)cccc12` gave a growth inhibition of 0%. For `FC(F)(F)c1ccc(Nc2ccc(C(F)(F)F)cc2)cc1`, the growth inhibition was -17%.

Same assay, conditions: S. cerevisiae mec2-1 strain, at 50.0 µM (retest, dose inferred, filed as 5.0), active compounds read high
With `Cc1[nH]nc(-c2cccnc2)c1N=NN1CCOCC1` the growth inhibition was 79% (active). For `CC1CCC2(CC1)NC1=C(CC(C)CC1)C1=C2CC(C)CC1` (stereo unspecified), the growth inhibition was 85% (active). For `CN(C)CC(CN1CCCC1)C(=O)c1ccccc1` (stereo unspecified), the growth inhibition was 36%. Work on `COc1ccc(/C(Cl)=C(/c2ccc(O)cc2)c2ccc(OCCN(C)C)cc2)cc1` yielded a growth inhibition of 32%. Work on `N#CSC#CCCC#CSC#N` yielded a growth inhibition of 55%. With `COc1cc2c(c(C3C(=O)N(C)c4ccc(Br)cc43)c1OC)OCO2` (stereo unspecified) the growth inhibition was 4%. For `CC(=O)Nc1c([N+](=O)[O-])cc2c3c(cccc13)C=C2`, the growth inhibition was 47%. In the case of `COC(=O)c1ccccc1CC(Cc1ccc2c(c1)CCC2)C(=O)OC` (stereo unspecified), the growth inhibition is reported as 14%. Work on `CCC(C)Sc1nc2c([nH]1)c(=S)n(C)c(=O)n2C` (stereo unspecified) yielded a growth inhibition of 52%. Molecule `O=S(=O)(c1ccc(NC(=S)NCc2ccncc2)cc1)N1CCCCC1` has a growth inhibition of -43%. With `CC12C(=O)OC(=O)C1C1c3ccccc3C2c2ccccc21` (stereo unspecified) the growth inhibition was 99% (active). In the case of `CCOC(=O)C(F)C(Br)C(=O)OCC` (stereo unspecified), the growth inhibition is reported as 99% (active). For `COC(=O)C1C2CC3c4[nH]c5cc(OC)c(Br)cc5c4CCN3CC2CC(OC(=O)c2cc(OC)c(OC)c(OC)c2)C1OC` (stereo unspecified), the growth inhibition was 74% (active). Molecule `Cc1cccc2c1Oc1ccccc1C2N1C(=O)/C(=C/c2cccs2)SC1=S` (stereo unspecified) has a growth inhibition of 37%. In the case of `COc1ccc(OC(C)=O)c2c1CCC=CC2=O`, the growth inhibition is reported as 96% (active). For `O=C(Nc1ccc(Cl)c(Cl)c1Cl)Oc1c(Cl)c(Cl)c(Cl)c(Cl)c1Cl`, the growth inhibition was 100% (active). `COc1ccc(CCCC(=O)O)c2c(OC)cccc12` gave a growth inhibition of 48%. In the case of `FC(F)(F)c1ccc(Nc2ccc(C(F)(F)F)cc2)cc1`, the growth inhibition is reported as 100% (active).
